# In the supplement of paper PMC11732987, “Enantioselective OTUD7B fragment discovery through chemoproteomics screening and high-throughput optimisation” (Communications Chemistry, 2025):
# A number with no mark means an inactive call.
# Experiments:
# Test in all cases: log2 ratio of Biotin-Ahx-Ub-VS probe labelling (fragment/DMSO); higher = less target engagement (more negative = stronger competition), active = hit call of the paper (q ≤ 0.05, log2 ratio ≤ -1)
# Details in all cases: compound concentration: 200 uM; treatment time: 3 h
# [1] = biological target: T1, OTUD6B (UniProt Q8N6M0)
# T1 sequence (whole entry): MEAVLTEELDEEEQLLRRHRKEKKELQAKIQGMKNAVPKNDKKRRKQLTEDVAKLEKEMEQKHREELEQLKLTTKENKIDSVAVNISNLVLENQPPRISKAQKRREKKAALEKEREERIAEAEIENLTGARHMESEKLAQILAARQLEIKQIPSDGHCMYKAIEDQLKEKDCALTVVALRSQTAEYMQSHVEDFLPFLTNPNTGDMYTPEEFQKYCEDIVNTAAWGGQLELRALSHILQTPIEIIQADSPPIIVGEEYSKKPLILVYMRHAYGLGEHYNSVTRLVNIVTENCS
# Summary of the method: (§1)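 The table lists average log2 ratios of fragment over vehicle, from an unpaired t-test on global-median-normalised Spectronaut label-free quantities. Proteins with ≥2 unique peptides were used. Samples were HEK293T lysate (495 µg) treated in triplicate with fragment at 200 µM or vehicle for 3 h, then with Biotin-Ahx-Ub-VS (0.5 µM final) for 1 h, with labelled DUBs NeutrAvidin-enriched and run by diaPASEF LC-MS/MS.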
# [2] = biological target: T2, OTUD7B (UniProt Q6GQQ9)
# T2 sequence (whole entry): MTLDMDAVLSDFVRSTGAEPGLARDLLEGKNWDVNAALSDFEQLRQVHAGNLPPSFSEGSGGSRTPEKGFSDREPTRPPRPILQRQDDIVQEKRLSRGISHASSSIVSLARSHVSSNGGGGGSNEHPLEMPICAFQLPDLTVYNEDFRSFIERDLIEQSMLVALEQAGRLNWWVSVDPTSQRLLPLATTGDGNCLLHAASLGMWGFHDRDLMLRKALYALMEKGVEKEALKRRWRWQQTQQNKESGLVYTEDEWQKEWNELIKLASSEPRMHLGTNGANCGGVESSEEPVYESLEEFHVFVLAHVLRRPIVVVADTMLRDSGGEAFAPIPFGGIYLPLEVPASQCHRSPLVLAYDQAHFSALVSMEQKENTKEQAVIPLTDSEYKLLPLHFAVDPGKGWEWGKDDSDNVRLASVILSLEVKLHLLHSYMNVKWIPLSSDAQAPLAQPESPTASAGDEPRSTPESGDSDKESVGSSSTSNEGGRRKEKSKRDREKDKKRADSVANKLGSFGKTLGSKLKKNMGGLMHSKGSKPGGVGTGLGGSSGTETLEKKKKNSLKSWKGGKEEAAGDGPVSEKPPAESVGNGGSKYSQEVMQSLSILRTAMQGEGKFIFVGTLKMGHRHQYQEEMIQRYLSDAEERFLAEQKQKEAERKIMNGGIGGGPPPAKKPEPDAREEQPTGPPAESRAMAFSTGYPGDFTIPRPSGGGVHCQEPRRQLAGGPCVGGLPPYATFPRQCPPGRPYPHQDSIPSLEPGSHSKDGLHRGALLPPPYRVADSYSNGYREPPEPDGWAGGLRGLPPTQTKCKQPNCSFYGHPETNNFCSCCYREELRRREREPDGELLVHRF
# Summary of the method: as §1
# [3] = biological target: PRPF8 (UniProt Q6P2Q9)
# Summary of the method: as §1
# [4] = biological target: T3, PSMD7 (UniProt P51665)
# T3 sequence (whole entry): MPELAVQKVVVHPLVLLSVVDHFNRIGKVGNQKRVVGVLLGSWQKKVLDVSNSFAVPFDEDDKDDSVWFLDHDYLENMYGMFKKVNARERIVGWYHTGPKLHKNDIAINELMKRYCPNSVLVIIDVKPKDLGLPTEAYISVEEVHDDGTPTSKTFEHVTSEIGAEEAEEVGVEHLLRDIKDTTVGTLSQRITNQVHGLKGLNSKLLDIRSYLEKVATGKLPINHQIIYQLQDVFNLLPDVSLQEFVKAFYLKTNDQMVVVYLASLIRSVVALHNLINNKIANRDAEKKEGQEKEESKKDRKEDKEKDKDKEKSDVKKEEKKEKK
# Summary of the method: as §1
# [5] = biological target: UCHL1 (UniProt P09936)
# Summary of the method: as §1
# [6] = biological target: T4, UCHL3 (UniProt P15374)
# T4 sequence (whole entry): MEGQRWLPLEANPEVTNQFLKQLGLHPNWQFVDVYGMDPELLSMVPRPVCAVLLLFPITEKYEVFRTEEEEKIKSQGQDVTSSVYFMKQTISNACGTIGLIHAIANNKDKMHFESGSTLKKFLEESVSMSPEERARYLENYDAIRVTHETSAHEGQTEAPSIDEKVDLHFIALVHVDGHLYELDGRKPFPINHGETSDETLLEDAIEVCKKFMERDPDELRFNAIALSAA
# Summary of the method: as §1
# [7] = biological target: T5, UCHL5 (UniProt Q9Y5K5)
# T5 sequence (whole entry): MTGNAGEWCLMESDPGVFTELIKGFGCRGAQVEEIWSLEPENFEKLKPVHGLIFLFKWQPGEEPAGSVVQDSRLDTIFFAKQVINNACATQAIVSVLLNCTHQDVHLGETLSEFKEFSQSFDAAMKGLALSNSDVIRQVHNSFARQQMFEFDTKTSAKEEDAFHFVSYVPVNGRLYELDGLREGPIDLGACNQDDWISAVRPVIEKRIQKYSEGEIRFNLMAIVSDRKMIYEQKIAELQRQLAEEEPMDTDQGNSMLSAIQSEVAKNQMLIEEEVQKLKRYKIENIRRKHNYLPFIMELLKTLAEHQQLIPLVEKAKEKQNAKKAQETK
# Summary of the method: as §1
# [8] = biological target: USP10 (UniProt Q14694)
# Summary of the method: as §1
# [9] = biological target: T6, USP15 (UniProt Q9Y4E8)
# T6 sequence (whole entry): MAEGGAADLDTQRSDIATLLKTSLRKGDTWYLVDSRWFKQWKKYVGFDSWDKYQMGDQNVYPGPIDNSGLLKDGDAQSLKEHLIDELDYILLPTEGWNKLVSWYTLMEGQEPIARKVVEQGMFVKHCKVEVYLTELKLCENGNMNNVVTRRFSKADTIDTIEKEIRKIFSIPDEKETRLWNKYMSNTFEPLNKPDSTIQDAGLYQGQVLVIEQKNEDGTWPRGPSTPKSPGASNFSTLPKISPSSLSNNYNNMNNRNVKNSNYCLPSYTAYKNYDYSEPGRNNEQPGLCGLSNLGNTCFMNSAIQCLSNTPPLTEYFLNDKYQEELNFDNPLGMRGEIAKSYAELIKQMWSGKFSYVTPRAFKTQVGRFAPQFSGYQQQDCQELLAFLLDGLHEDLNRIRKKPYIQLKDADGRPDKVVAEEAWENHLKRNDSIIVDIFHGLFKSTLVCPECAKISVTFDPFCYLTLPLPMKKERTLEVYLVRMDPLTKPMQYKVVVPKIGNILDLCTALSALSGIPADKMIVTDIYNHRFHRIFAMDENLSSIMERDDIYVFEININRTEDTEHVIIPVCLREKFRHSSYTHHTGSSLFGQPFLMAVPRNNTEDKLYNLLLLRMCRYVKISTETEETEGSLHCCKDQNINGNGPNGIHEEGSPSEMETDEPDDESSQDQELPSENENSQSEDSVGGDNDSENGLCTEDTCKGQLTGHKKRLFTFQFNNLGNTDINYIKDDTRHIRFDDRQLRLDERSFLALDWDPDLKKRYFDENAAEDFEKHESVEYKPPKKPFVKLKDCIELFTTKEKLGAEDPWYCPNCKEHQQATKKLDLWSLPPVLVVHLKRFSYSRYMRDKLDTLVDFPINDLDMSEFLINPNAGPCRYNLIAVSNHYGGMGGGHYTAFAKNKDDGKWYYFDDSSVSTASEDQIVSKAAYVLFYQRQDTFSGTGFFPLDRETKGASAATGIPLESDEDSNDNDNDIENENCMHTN
# Summary of the method: as §1
# [10] = biological target: USP16 (UniProt Q9Y5T5)
# Summary of the method: as §1
# USP10, sequence (Q14694 whole entry): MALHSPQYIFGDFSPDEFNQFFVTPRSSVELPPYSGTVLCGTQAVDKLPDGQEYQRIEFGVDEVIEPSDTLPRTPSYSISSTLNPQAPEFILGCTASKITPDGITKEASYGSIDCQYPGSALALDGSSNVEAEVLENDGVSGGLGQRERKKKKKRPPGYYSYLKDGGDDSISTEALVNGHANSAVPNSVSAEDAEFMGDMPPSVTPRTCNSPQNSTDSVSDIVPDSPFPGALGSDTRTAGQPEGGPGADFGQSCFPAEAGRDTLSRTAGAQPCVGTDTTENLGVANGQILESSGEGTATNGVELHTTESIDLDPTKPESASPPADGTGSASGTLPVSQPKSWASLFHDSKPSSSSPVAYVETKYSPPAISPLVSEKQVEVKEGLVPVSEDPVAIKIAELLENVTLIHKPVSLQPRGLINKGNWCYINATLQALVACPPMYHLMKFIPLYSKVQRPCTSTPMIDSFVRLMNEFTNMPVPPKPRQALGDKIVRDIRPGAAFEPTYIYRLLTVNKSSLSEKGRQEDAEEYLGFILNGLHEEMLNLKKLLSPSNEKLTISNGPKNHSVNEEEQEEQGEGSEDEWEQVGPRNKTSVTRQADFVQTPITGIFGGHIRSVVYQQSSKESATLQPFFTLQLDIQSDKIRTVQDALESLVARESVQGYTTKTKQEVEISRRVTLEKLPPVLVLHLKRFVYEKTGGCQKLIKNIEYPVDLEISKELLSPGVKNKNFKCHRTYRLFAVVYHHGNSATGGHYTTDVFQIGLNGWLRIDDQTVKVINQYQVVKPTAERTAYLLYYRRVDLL
# USP16, sequence (Q9Y5T5 whole entry, looked up): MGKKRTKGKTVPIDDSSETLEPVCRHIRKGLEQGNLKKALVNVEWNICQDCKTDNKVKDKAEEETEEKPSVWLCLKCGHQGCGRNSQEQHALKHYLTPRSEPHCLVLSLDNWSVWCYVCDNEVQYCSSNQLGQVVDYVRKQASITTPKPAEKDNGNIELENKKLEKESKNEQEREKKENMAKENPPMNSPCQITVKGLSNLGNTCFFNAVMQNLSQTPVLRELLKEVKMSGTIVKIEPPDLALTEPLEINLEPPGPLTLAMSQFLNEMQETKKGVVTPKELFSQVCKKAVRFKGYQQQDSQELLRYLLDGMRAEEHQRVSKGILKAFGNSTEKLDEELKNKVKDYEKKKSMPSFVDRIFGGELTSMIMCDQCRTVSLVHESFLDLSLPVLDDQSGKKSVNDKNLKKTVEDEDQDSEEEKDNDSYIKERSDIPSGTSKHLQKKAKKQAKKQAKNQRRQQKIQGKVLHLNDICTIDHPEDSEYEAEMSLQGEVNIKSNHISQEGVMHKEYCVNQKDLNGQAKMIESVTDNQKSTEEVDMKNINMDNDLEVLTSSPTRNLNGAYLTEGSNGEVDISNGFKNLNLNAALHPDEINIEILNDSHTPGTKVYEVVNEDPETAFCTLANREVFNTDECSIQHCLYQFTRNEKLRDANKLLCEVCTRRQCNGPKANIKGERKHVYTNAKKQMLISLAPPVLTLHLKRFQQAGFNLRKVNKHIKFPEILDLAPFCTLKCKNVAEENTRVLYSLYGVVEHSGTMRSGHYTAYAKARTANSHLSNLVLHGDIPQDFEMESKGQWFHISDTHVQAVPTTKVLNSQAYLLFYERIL
# UCHL1, sequence (P09936 whole entry, looked up): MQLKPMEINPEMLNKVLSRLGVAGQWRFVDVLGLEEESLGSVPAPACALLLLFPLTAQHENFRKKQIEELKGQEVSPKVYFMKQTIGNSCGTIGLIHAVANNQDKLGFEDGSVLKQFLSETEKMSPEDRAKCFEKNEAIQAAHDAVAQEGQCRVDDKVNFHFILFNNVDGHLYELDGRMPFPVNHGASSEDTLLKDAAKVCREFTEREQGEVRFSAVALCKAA
smiles,measurement,setting,value
O=C(CCl)N1CCCC1c1ccsc1 (stereo not given),log2 ratio of Biotin-Ahx-Ub-VS probe labelling,[1],-0.452
same,log2 ratio of Biotin-Ahx-Ub-VS probe labelling,[2],-0.521
same,log2 ratio of Biotin-Ahx-Ub-VS probe labelling,[3],0.0505
same,log2 ratio of Biotin-Ahx-Ub-VS probe labelling,[4],-0.39
same,log2 ratio of Biotin-Ahx-Ub-VS probe labelling,[5],-1.81 (active)
same,log2 ratio of Biotin-Ahx-Ub-VS probe labelling,[6],-0.121
same,log2 ratio of Biotin-Ahx-Ub-VS probe labelling,[7],-0.228
same,log2 ratio of Biotin-Ahx-Ub-VS probe labelling,[8],-0.161
same,log2 ratio of Biotin-Ahx-Ub-VS probe labelling,[9],-0.548
same,log2 ratio of Biotin-Ahx-Ub-VS probe labelling,[10],-0.254
